Our source for the growth values is PubChem BioAssay (NCI).

“And” between values parts separate entries of the source, which are not always exact repeats. Equal values may be shown once. The panel holds about 83,000 compounds, 20% with a hit somewhere; the sample as a whole holds those more often.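 Each cell line was grown in a 96-well plate and treated with one concentration of compound for 48 hours. Values below 10 were considered active.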 Unmarked numbers belong to inactive results. The source made the active and inactive calls. Where a SMILES comes first, the peptide text is derived from it. The star is where a group is joined. Trt = c1ccc(C(c2ccccc2)(c2ccccc2)*)cc1; Cbz = O=C(OCc1ccccc1)*

The first assay has as its system PC-3 prostate. The assay is described as follows: NCI-60 one-dose screen, 48 h (100 = growth as untreated, 0 = no growth, -100 = all killed). The following applies: 10 µM. The procedure: Growth inhibition of the PC-3 human tumor cell line is measured as a screen for anti-cancer activity. Cells are grown in 96 well plates and exposed to the test compound for 48 hours. Compounds are tested at a single concentration, which is 10^-5 M for most compounds. The reported endpoint is percent growth (GI% or GIPRCNT), where numbers from 0 - 100% represent growth inhibition, and numbers from -100% - 0 represent cell death. For example, a value of 40 represents 60% growth inhibition. A value of 0 means no net growth occurred over the course of the experiment. A value of -40 indicates 40% of cells at the beginning of the experiment died by the end of the experiment. A value of -100 means all cells are dead at the end of the experiment.
NCI-60 Human Tumor Cell Lines Screen was performed using the standard one-dose NCI protocol, which is described in more detail at https://dtp.cancer.gov/discovery_development/nci-60/default.htm.
Compounds with GIPRCNT values below 10 were considered active. Activity score was based on GIPRCNT using the following formula: […]
Score is 0 for GIPRCNT values of 100 or above, 50 for GIPRCNT values of 0, and 100 for GIPRCNT values of -100.
As to `O=C(Nc1c(Cl)cccc1Cl)Oc1cccc2cccnc12`, the growth was 41%.
Same read-out and setting: the same measure for `COc1ccc(-c2cscc2N)cc1`: 98.4%; for `O=C(Nc1cccc(Br)c1)Oc1cccc2cccnc12`: 92.9%.

Staying with this assay, now noted: 10 µM unless noted.
Turning to `OC(CNc1ccnc2cc(Cl)ccc12)CNc1ccnc2cc(Cl)ccc12`, the growth was 69.7%.
Same read-out and setting: with `CCN(CC)CCOc1ccc(-c2nc3cc(Cl)ccc3s2)cc1` the figure was 4.44% (active); with `Cc1ccc(C(=Nc2ccccc2)N=P(c2ccccc2)(c2ccccc2)c2ccccc2)cc1`, -31.5% (active); with `CCOC(=O)c1c(C)[nH]c(CO)c1C`, 98.1%.
Turning to `COc1cc(NS(C)(=O)=O)ccc1Nc1c2ccccc2nc2ccccc12`, the growth was 52.8% [2.5 µM].
Same read-out and setting: the same measure for `NC1=CC(=O)c2ccccc2C1=O`: 55.6%; for `CCCCCCC(C)c1ccccc1O` (stereo not given) (tested in a mixture with another compound): 94.8%.
On the same count and under the same terms, with `Cc1cc2nc(CS)[nH]c2cc1C` the figure was 87.4%; with `CC(=O)ON=C1C=CC(=C(C#N)c2ccccc2)C=C1`, -1.95% (active).
On the same count and under the same terms, the same measure for `Cc1ccc2c(ccc3c[n+]4c5ccccc5ccc4n32)c1`: 8.46% (active); for `Cc1ccc(NS(=O)(=O)c2ccc(C)cc2)cc1`: 97.7% and 94%.
On to `C1=C(c2ccccc2)C(c2ccc(OCCN3CCCCC3)cc2)Oc2ccccc21` (stereo not given), for which the growth is 60.6%.
The same measure, in the same setting: the same measure for `Cc1ccc2nc(-[n+]3cc4ccccc4cc3C)ccc2c1`: 17.5%; for `Cn1c2ccccc2c2nnc(N/N=C/c3ccccn3)nc21`: 28.4%; for `Cc1cc(C(C)(CC(C)C)c2ccc(O)c(C)c2)ccc1O`: 93.2%.
On the same count and under the same terms, with `Oc1ccc(/C=N/NC(=S)Nc2ccccc2)nc1` the figure was 23.3%; with `Cc1ccc2nc(C[n+]3ccc4ccccc4c3)ccc2c1`, 38.5%; with `NC(N)=N/N=C/c1ccc([N+](=O)[O-])o1`, 90%.
Still for that read-out and setting: with `COC(=O)C(CSC(c1ccccc1)(c1ccccc1)c1ccccc1)NC(=O)C(CC(N)=O)NC(=O)OCc1ccccc1` (stereo not drawn) (Cbz-Asn-Cys(Trt)-OMe; configuration not given here) the figure was 36.9%; with `CN(Cc1cnc2nc(N)nc(N)c2n1)c1ccc(C(=O)NC(CCC(=O)O)C(=O)O)cc1` (stereo not given), 62.1%; with `CCC(=O)Sc1ccccc1C(=O)Nc1ccc(Cl)cc1`, 66.9%.
`COC(=O)Nc1nc2ccc(C(=O)c3ccccc3)cc2[nH]1`: the growth is 30.5% and 18.6% and 16.7%.
On the same count and under the same terms, the same measure for `O=C(Nc1cccc(Br)c1)Oc1ccc(Cl)c2cccnc12`: 20.2% [100 µM]; for `CC1(C)CC([P+](c2ccccc2)(c2ccccc2)c2ccccc2)=NN1`: 29.1%; for `O=C1c2ccccc2C(=O)c2sc(Nc3ccc(Cl)cc3)nc21`: 2.24% (active).
Still for that read-out and setting: with `COC(=O)[C@@]12OC[C@]34[C@H]([C@@H](O)[C@@H]1O)[C@@]1(C)[C@H](O)C(=O)C=C(C)[C@@H]1C[C@H]3OC(=O)C(OC(C)=O)[C@@H]24` (stereo not given in full) the figure was -51% (active); with `O=C1c2cccnc2-c2nccc3c2c1nc1cc(Br)ccc13`, -43.2% (active) and -86.6% (active); with `CC(C)(C)CC(C)(C)c1ccc(OCCSC(=N)N)cc1`, 72.2%.
Still for that read-out and setting: with `O=C(Oc1cccc2cccnc12)c1ccccc1` the figure was 81.1% and 93.8%; with `O=C(O)C1C2CC3C(OC(=O)C31)C2Br` (stereo not given), 90.4% and 105%; with `CCOC(=O)/C=C/c1ccc([N+](=O)[O-])o1`, 93.4%.
Consider `Cn1c2c(c3ccccc31)CCN1C[C@@H]3CCCC[C@H]3C[C@@H]21`, for which the growth was 23%.
For the compound `N#CSCc1c(Cl)cccc1Cl`, the growth was 76.2%.
The same measure, in the same setting: with `O=C(/C=C\c1ccccc1)N1c2ccccc2CC1c1c[nH]c2ccccc12` (stereo not given) the figure was 53.6%.

Still in this assay, the particulars now being: 100 µM.
Turning to `O=C(Nc1c(Cl)cccc1Cl)Oc1cccc2cccnc12`, the growth is 19.3%.
On to `COc1ccc(-c2cscc2N)cc1`, for which the growth is 41.4%.
Same read-out and setting: the same measure for `O=C(Nc1cccc(Br)c1)Oc1cccc2cccnc12`: 11.7%.
